# Results: paper PMC8384837, “Expanding the binding specificity for RNA recognition by a PUF domain”
# Legend:
# Experiment in all cases: yeast three-hybrid, YBZ-1, SC-Leu-His + 0.5 mM 3-AT, 4 days
# Conditions in all cases: tags: N-Gal4 AD-HA kept; label: inside an RPR1-promoter hybrid RNA with tandem MS2 sites; ssRNA
# PUM1 PUF domain R3-RDS = PUM1 PUF domain R3-RDS (Homo sapiens, UniProt Q14671 828-1176, C935R;R936D;Q939S)
# How it was run: (§1)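 The interaction score is the log change in how often each variant appears, from input to selection. Frequencies came from PCR-amplified, Illumina-sequenced repeat regions of Pumilio-1 PUF domain libraries grown in strain YBZ-1 (LexA–MS2 coat fusion, HIS3 reporter) alongside matching RNA elements. Input plates were SC-Leu and selection plates were SC-Leu-His + 0.5 mM 3-AT, each for four days, and the log2 calculation used a pseudocount of 1 where a variant was absent.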
# PUM1 PUF domain R7-RRM = PUM1 PUF domain R7-RRM (Homo sapiens, UniProt Q14671 828-1176, S1079R;N1080R;E1083M)
# How it was run: as §1
# PUM1 PUF domain R8-HWL = PUM1 PUF domain R8-HWL (Homo sapiens, UniProt Q14671 828-1176, N1122H;Y1123W;Q1126L)
# How it was run: as §1
# PUM1 PUF domain R8-QWS = PUM1 PUF domain R8-QWS (Homo sapiens, UniProt Q14671 828-1176, N1122Q;Y1123W;Q1126S)
# How it was run: as §1
# PUM1 PUF domain R4-WAG = PUM1 PUF domain R4-WAG (Homo sapiens, UniProt Q14671 828-1176, N971W;H972A;Q975G)
# How it was run: as §1
# PUM1 PUF domain R3-CNY = PUM1 PUF domain R3-CNY (Homo sapiens, UniProt Q14671 828-1176, R936N;Q939Y)
# How it was run: as §1
# PUM1 PUF domain R6-SFQ = biological target: T1, PUM1 PUF domain R6-SFQ (Homo sapiens, UniProt Q14671 828-1176, N1043S;Y1044F)
# T1 sequence: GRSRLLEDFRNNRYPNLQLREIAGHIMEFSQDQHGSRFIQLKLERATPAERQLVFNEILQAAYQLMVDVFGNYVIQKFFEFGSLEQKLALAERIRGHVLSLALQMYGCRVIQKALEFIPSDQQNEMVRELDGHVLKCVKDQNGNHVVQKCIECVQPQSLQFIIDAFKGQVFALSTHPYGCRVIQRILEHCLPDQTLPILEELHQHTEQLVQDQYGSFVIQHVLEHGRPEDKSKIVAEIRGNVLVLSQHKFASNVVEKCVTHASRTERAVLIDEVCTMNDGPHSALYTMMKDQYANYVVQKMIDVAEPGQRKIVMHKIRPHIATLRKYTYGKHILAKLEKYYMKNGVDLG
# How it was run: as §1
# PUM1 PUF domain R3-LRC = PUM1 PUF domain R3-LRC (Homo sapiens, UniProt Q14671 828-1176, C935L;Q939C)
# How it was run: as §1
# PUM1 PUF domain R5-KGR = PUM1 PUF domain R5-KGR (Homo sapiens, UniProt Q14671 828-1176, C1007K;R1008G;Q1011R)
# How it was run: as §1
# PUM1 PUF domain R4-GWY = PUM1 PUF domain R4-GWY (Homo sapiens, UniProt Q14671 828-1176, N971G;H972W;Q975Y)
# How it was run: as §1
sequence,measurement,setting,value
GGCUAGAACUAGUGGAUCCCCCGGCGCCCGGCGGCUCGAGCCCGGGUAAGUGUAAUUAGUCUGCAUGCCGCCGGGCGCCAUGCCUGCAGGUCGACUCUAGAAAACAUG,binding signal,PUM1 PUF domain R3-RDS,2.88 log2 enrichment (interaction score)
GGCUAGAACUAGUGGAUCCCCCGGCGCCCGGCGGCUCGAGCCCGGGUAAGUCUAAAUAGUCUGCAUGCCGCCGGGCGCCAUGCCUGCAGGUCGACUCUAGAAAACAUG,binding signal,PUM1 PUF domain R7-RRM,4.89 log2 enrichment (interaction score)
GGCUAGAACUAGUGGAUCCCCCGGCGCCCGGCGGCUCGAGCCCGGGUAAGCGUAAAUAGUCUGCAUGCCGCCGGGCGCCAUGCCUGCAGGUCGACUCUAGAAAACAUG,binding signal,PUM1 PUF domain R8-HWL,4.14 log2 enrichment (interaction score)
GGCUAGAACUAGUGGAUCCCCCGGCGCCCGGCGGCUCGAGCCCGGGUAAGUGUAAAUAGUCUGCAUGCCGCCGGGCGCCAUGCCUGCAGGUCGACUCUAGAAAACAUG,binding signal,PUM1 PUF domain R8-QWS,4.13 log2 enrichment (interaction score)
same,binding signal,PUM1 PUF domain R4-WAG,2.25 log2 enrichment (interaction score)
same,binding signal,PUM1 PUF domain R8-HWL,3.96 log2 enrichment (interaction score)
same,binding signal,PUM1 PUF domain R3-CNY,3.55 log2 enrichment (interaction score)
same,binding signal,PUM1 PUF domain R6-SFQ,2.98 log2 enrichment (interaction score)
GGCUAGAACUAGUGGAUCCCCCGGCGCCCGGCGGCUCGAGCCCGGGUAAGUGUAAGUAGUCUGCAUGCCGCCGGGCGCCAUGCCUGCAGGUCGACUCUAGAAAACAUG,binding signal,PUM1 PUF domain R3-LRC,3.66 log2 enrichment (interaction score)
GGCUAGAACUAGUGGAUCCCCCGGCGCCCGGCGGCUCGAGCCCGGGUAAGUGUCAAUAGUCUGCAUGCCGCCGGGCGCCAUGCCUGCAGGUCGACUCUAGAAAACAUG,binding signal,PUM1 PUF domain R5-KGR,4.53 log2 enrichment (interaction score)
GGCUAGAACUAGUGGAUCCCCCGGCGCCCGGCGGCUCGAGCCCGGGUAAGUGUAUAUAGUCUGCAUGCCGCCGGGCGCCAUGCCUGCAGGUCGACUCUAGAAAACAUG,binding signal,PUM1 PUF domain R4-WAG,4.74 log2 enrichment (interaction score)
same,binding signal,PUM1 PUF domain R4-GWY,5.08 log2 enrichment (interaction score)
GGCUAGAACUAGUGGAUCCCCCGGCGCCCGGCGGCUCGAGCCCGGGUAAGUGUACAUAGUCUGCAUGCCGCCGGGCGCCAUGCCUGCAGGUCGACUCUAGAAAACAUG,binding signal,PUM1 PUF domain R4-WAG,3.92 log2 enrichment (interaction score)
